Laboratory results taken from PubChem BioAssay AID2315 (National Center for Advancing Translational Sciences (NCATS), 2010).
The campaign covered roughly 290,000 compounds. About 27,000 (9.3%) were called active. Rule as the data show it: active = inhibition mostly above about 28% (no sharp cut-off); inactive = mostly below about 43%. Shown is part of a subset that was picked to be rich in actives.

assay: A qHTS for Small Molecule Inhibitors of Shiga Toxin; settings: Vero cells, Shiga toxin protein synthesis inhibition reporter; at 38.7 µM, stronger effect = higher value; also: 0% is about no effect

| Structure (SMILES) | inhibition |
| --- | --- |
| CC(=O)N1CCN(CC(c2ccccc2)c2ccccc2)CC1 | -3.73% (inactive) |
| Cc1nn(Cc2ccccc2)c(Cl)c1C(=O)OC1CCOC1=O (configuration not stated) | -17.1% (inactive) |
| COC(=O)[C@@H](Cc1ccccc1)NC(=O)NCCc1ccccc1 | 15.6% (inactive) |
| Cc1ccc(C)c(-n2cc(CN3CCN(C(=O)c4ncn[nH]4)CC3)c(-c3ccccc3)n2)c1 | 8.93% (inactive) |
| COc1ccc(C(=O)NCCNc2ccc([N+](=O)[O-])cn2)cc1 | -3.6% (inactive) |
| Cc1ccc(S(=O)(=O)NCC(=O)N2CCOCCOCCOCCOCC2)cc1 | -2.1% (inactive) |
| CN(c1ccccc1)S(=O)(=O)c1ccc(NC(=O)COc2ccccc2)cc1 | -5.47% (inactive) |
| COc1ccc(N(Cc2cc3ccc(C)cc3[nH]c2=O)S(=O)(=O)c2ccccc2)cc1 | -1.62% (inactive) |
| CN(C(=O)c1ccccc1)c1nccnc1C#N | -2.8% (inactive) |
| O=C(O)c1[nH]c2ccccc2c1C(c1cccc(O)c1)c1c(C(=O)O)[nH]c2ccccc12 | -5.15% (inactive) |
| Cc1ccc(-n2cc(CN(C)Cc3nccn3C)c(-c3cccc(C)c3)n2)cc1 | -6.37% (inactive) |
| CCN(CC)CCN1C(=O)C(=O)/C(=C(/O)c2ccccc2)C1c1ccccc1F (configuration not stated) | 19.4% (inactive) |
| COc1ccc(S(=O)(=O)N2CN(CCc3ccc(OC)c(OC)c3)c3nc4ccccc4nc32)cc1 | -10.2% (inactive) |
| COc1cccc(CC(=O)Nc2nc(-c3ccc(OC)c(OC)c3)cs2)c1 | 17.3% (inactive) |
| O=S(=O)(c1ccc2c(c1)OCCCO2)N1CCN(S(=O)(=O)c2c(F)cccc2F)CC1 | -5.98% (inactive) |
| O=C(NCC1CCCO1)c1cc(-c2ccccc2)nc2ccccc12 (configuration not stated) | 15% (inactive) |
| CN(C(=O)c1ccccn1)c1nnc(-c2ccccn2)s1 | 115% (active) |
| COc1ccc(C(=O)Nc2ccc(NC(=O)C(C)C)nc2)cc1 | 22.3% (inactive) |
| COc1cc(N2C(=O)CSC2=S)cc(OC)c1OC | -9% (inactive) |
| O=C(CSC(=S)N1CCOCC1)c1ccccc1 | 67.5% (active) |
| CCC(C)Sc1nc2c(cnn2-c2ccc(F)cc2)c(=O)[nH]1 (configuration not stated) | -5.58% (inactive) |

| Structure (SMILES) | inhibition |
| --- | --- |
| Cn1cnnc1SCC(=O)NNC(=O)COc1ccc(Br)cc1 | 1.38% (inactive) |
| CC(C(=O)N=Nc1c(O)n(C)c2ccc(Br)cc12)n1cnc2ccccc2c1=O (configuration not stated) | -6.1% (inactive) |
| COc1ccccc1C(=O)NCc1nnc(SC(C)C(=O)Nc2nccs2)n1C (configuration not stated) | 10.7% (inactive) |
| Oc1cccc2ccc(/C=C/c3ccc(Br)s3)nc12 | 112% (active) |
| Nc1cccc(CCc2nc3ccccc3[nH]2)c1 | 91.8% (active) |
| COc1ccc(C(=O)n2nc(C)c(Br)c2C)cc1OC | 1.86% (inactive) |
| COc1cccc(CNS(=O)(=O)c2csc(C(N)=O)c2)c1 | 9.09% (inactive) |
| Cc1[nH]n(-c2cccc(Cl)c2)c(=O)c1-c1ccc(Cl)cc1 | 34.8% (inactive) |
| O=C(CCNC(=O)C1CCN(S(=O)(=O)c2ccccc2)CC1)NC1CC1 | -1.38% (inactive) |
| O=C(Nc1ccccc1N1CCN(C(=O)c2ccccc2)CC1)c1ccc2c(c1)OCO2 | -7.26% (inactive) |
| C/C(CC(=O)NC(C)(C)C)=N\NC(=O)c1ccco1 | 70.6% (active) |
| O=C(CSc1ccccc1)Nc1ccc(C(=O)Nc2cccc(O)c2)cc1 | 65.7% (active) |
| CC1(C)Cc2c(sc(NC(=O)C(=O)N3CCOCC3)c2C#N)CO1 | -10.6% (inactive) |
| CCN(CC)CCN(C(=O)c1ccc(S(=O)(=O)N2CCOCC2)cc1)c1nc2cc3c(cc2s1)OCCO3 | 44.5% (active) |
| FC(F)(F)c1nnc2ccc(N3CCN(c4ccccc4)CC3)nn12 | -8.76% (inactive) |
| CC(=O)N1CCN(c2ccccc2NC(=S)NC(=O)c2cc3ccccc3o2)CC1 | -6.04% (inactive) |
| CCOCCCNC(=O)c1cc2c(=O)n3ccccc3nc2s1 | 74.5% (active) |
| COC(=O)c1ccc(S(=O)(=O)N2CCc3ccccc3C2)cc1 | -1.69% (inactive) |
| CC(=O)Nc1ccc(S(=O)(=O)Nc2cc(C)cn(Cc3ccc(C)cc3)c2=O)cc1 | 20.8% (inactive) |
| Clc1ccc(-c2csc(-c3ccncc3)n2)cc1 | 78.2% (active) |
| COCCNc1nc(-n2nc(C)cc2C)nc2sc3c(c12)CCCC3 | 51.2% (active) |

| Structure (SMILES) | inhibition |
| --- | --- |
| O=c1oc2ccccc2c(CNc2ccccc2)c1[N+](=O)[O-] | 11.8% (inactive) |
| COc1ccc(NC(=O)CN2C(=O)COc3ccc(S(=O)(=O)N4CCOCC4)cc32)c(OC)c1 | -2.93% (inactive) |
| NS(=O)(=O)c1ccc2nc(NC(=O)CS(=O)(=O)c3ccc(F)cc3)sc2c1 | -4.57% (inactive) |
| Cc1ccc(C(=O)CNc2ccc(F)cc2)cc1 | 45.5% (active) |
| COc1cc(NC(=O)C2=C(C)OCCS2)c(Cl)cc1C(=O)NCCN1CCN(C)CC1 | -4.3% (inactive) |
| CCc1c(C)nc2cc(C)[nH]n2c1=O | 0.52% (inactive) |
| Cc1cccc2c1cnn2C(=O)CCC(=O)NC1CCCCC1 | -4.08% (inactive) |
| COC(=O)c1cc(NC(=O)c2cccnc2)ccc1N1CCOCC1 | 26.8% (inactive) |
| C/C(=N\NC(=O)Cc1ccccc1[N+](=O)[O-])c1cccnc1 | -10.2% (inactive) |
| CC1CC(C)CN(C(=O)C2CC(=O)N(c3ccc(F)cc3)C2)C1 (configuration not stated) | -7.56% (inactive) |
| COc1cccc(-c2nc(S(=O)(=O)c3ccccc3)c(N3CCOCC3)o2)c1 | 20.2% (inactive) |
| CCOc1ccc2c(c1)c(=O)c(S(=O)(=O)c1ccc(C)cc1)cn2CC | -4.36% (inactive) |
| CCOC(=O)N1CCN(S(=O)(=O)N2CCCC(C(=O)NCCCN3CCC(C)CC3)C2)CC1 (configuration not stated) | -4.12% (inactive) |
| CC(Sc1cccc[n+]1[O-])C(=O)Nc1cccc(S(=O)(=O)N2CCOCC2)c1 (configuration not stated) | -6.74% (inactive) |
| Cc1ccccc1NC(=O)CSc1nc2ccc(Nc3nc(N4CCOCC4)nc(N4CCOCC4)n3)cc2s1 | 23.8% (inactive) |
| COc1ccc(Cn2c(-c3ccc(Cl)cc3)c[n+]3ccccc23)cc1 | 96.6% (active) |
| CSc1ccc(S(=O)(=O)N2CCC(C(=O)NCc3ccncc3)CC2)cc1 | -6.82% (inactive) |
| CCOc1ccc(C)cc1S(=O)(=O)NC1CCCCCC1 | -4.32% (inactive) |
| O=C(CCn1c(SCC(=O)c2ccccc2)nc2ccccc2c1=O)NCc1ccc(F)cc1 | -27.4% (inactive) |
| O=C(NCCCn1ccnc1)c1cc2c(s1)CCCC2 | -5.02% (inactive) |
